High-throughput results from PubChem.
Anthrax LF prot: Bacillus anthracis LF protease inhibitors, primary screen, biochemical, multiplex microsphere, MLPCN library; Lethal factor (Bacillus anthracis), P15917; multiplex microsphere protease cleavage assay; inhibition, % at 10 µM; 360,000 compounds, 0.12% hits; note: plate controls were buffer without enzyme for full effect and enzyme alone for no effect
Target sequence (P15917 whole entry, looked up): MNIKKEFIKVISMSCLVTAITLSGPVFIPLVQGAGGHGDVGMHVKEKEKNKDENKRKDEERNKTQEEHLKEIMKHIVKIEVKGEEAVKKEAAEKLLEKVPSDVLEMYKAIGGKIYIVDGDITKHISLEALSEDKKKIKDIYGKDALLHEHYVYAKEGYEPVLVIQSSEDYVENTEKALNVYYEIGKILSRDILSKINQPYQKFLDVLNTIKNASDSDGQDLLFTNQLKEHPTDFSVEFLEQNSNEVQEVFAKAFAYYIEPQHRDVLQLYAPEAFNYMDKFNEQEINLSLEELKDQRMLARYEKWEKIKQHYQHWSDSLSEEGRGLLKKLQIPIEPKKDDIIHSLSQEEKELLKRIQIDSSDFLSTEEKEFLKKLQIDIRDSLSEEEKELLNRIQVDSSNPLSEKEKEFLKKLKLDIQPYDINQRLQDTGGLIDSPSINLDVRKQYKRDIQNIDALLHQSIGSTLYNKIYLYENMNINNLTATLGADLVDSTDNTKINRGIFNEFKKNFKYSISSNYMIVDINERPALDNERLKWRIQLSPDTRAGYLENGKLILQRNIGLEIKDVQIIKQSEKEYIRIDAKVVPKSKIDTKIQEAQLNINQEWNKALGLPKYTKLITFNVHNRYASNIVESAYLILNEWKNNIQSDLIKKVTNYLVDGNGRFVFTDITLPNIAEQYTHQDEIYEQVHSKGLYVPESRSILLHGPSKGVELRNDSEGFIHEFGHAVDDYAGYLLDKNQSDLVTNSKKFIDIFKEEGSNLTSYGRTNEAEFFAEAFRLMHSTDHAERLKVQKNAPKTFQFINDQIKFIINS
Bead autofluor: flagged as autofluorescent in microsphere protease counterscreen. compound autofluorescence counterscreen, microsphere flow cytometry; active compounds read high. 360,000 compounds, 3.1% hits. AID 624483. fluorescence intensity (no concentration beside the values); in the data active = fluorescence intensity above about 16000; inconclusive = no clear call, values can overlap the other calls
BoNT F protease: BoNT/F light chain protease inhibitors, primary screen, biochemical, flow cytometry, MLPCN library; inhibition, % at 10 µM; AID 588497, 2011; 360,000 compounds, 0.22% hits; Multiplex microsphere protease cleavage assay; Botulinum neurotoxin type F light chain protease (Clostridium botulinum); in the data active = inhibition above about 35%, passing the limit was not always enough; inconclusive = no clear call, values can overlap the other calls; note: plate controls were buffer without enzyme for full effect and enzyme alone for no effect
BoNT-A LC inh2: BoNT/A light chain protease inhibitors, primary screen, biochemical, flow cytometry, MLPCN library. Botulinum neurotoxin type A light chain protease (Clostridium botulinum A str. ATCC 3502). multiplex microsphere protease substrate cleavage. inhibition, % at 10 µM. 360,000 compounds, 0.17% hits; note: plate controls were buffer without enzyme for full effect and enzyme alone for no effect
* hit, by the source's call. Sampled rows, rich in hits. Any-hit rate of the full collection: about 3.5%. Cut-off read from the data, not from the text of the source, unless noted: active = inhibition above about 30%; inconclusive = no clear call, values can overlap the other calls; inactive = below that.

O=C(CCn1c(=O)c2sccc2n(CC(=O)NCc2ccco2)c1=O)NCc1ccccc1 was read as Anthrax LF prot -4, Bead autofluor 24369*, BoNT F protease -9 and BoNT-A LC inh2 -4.
For O=C(NCc1cccc(F)c1)Nc1nnc([C@H]2C[C@H](O)[C@@H](CO)O2)s1 the results were Anthrax LF prot -4, Bead autofluor 3789, BoNT F protease -3 and BoNT-A LC inh2 0.
For CCCCN1C(=O)C(CC(=O)NC2CCCCC2)CC(C(=O)N2CCCCCC2)=C1C (stereo unspecified) the results were Anthrax LF prot 6, Bead autofluor 4442, BoNT F protease -14 and BoNT-A LC inh2 0.
CCOC(=O)c1cccc(NC(=O)c2cccs2)c1 was read as Anthrax LF prot -1, Bead autofluor 2673, BoNT F protease 3 and BoNT-A LC inh2 0.
For O=C(CCCN1C(=O)/C(=C/c2ccccc2OC(F)F)SC1=S)Nc1cccnc1 the results were Anthrax LF prot -2, Bead autofluor 3545, BoNT F protease -1 and BoNT-A LC inh2 0.
Screening CCN1C(=O)CC(N2CCN(C(c3ccccc3)c3ccccc3)CC2)C1=O (stereo unspecified) returned Anthrax LF prot 2, Bead autofluor 3331, BoNT F protease -12 and BoNT-A LC inh2 0.
C[C@H]1CN([C@@H](C)CO)C(=O)CCCn2cc(nn2)CO[C@@H]1CN(C)C(=O)Nc1ccccc1F was read as Anthrax LF prot -9, Bead autofluor 3815, BoNT F protease -5 and BoNT-A LC inh2 0.
`CCOC(=O)C1CCN(Cc2cnc(Oc3ccc(N)cc3)s2)CC1` gave Anthrax LF prot -3, Bead autofluor 21292*, BoNT F protease 3 and BoNT-A LC inh2 3.
CN(C)S(=O)(=O)c1cccc(C(=O)NCCNC(=O)c2cccc(S(=O)(=O)N(C)C)c2)c1 was read as Anthrax LF prot 8, Bead autofluor 4081, BoNT F protease inconclusive and BoNT-A LC inh2 -4.
Screening CCOC(=O)C1CCCN(CC(=O)NC2CC2)C1 (stereo unspecified) returned Anthrax LF prot -3, Bead autofluor 16644*, BoNT F protease 2 and BoNT-A LC inh2 -2.
CNC(=O)C[C@@H]1C(=O)N(C2CCCCC2)CC1(C)C was read as Anthrax LF prot 5, Bead autofluor 3754, BoNT F protease -4 and BoNT-A LC inh2 0.
For CC(C)[C@H](NC(=O)c1ccccc1Cl)C(=O)OCC(=O)NCc1ccc2c(c1)OCO2 the results were Anthrax LF prot -2, Bead autofluor 3844, BoNT F protease 1 and BoNT-A LC inh2 0.
COc1ccccc1CNC(=O)c1cccc(S(=O)(=O)N2CCN(C)CC2)c1 was read as Anthrax LF prot -5, Bead autofluor 4283, BoNT F protease -6 and BoNT-A LC inh2 -1.
`CCC(Sc1nc(C)cc(C)n1)C(=O)Nc1nccs1` (stereo unspecified) gave Anthrax LF prot 5, Bead autofluor 5907, BoNT F protease 0 and BoNT-A LC inh2 1.
For CC(C)(C)c1cnnn1-c1ccc(NC(=O)c2ccc3c(c2)OCO3)cc1 the results were Anthrax LF prot -2, Bead autofluor 23470*, BoNT F protease -5 and BoNT-A LC inh2 -4.
`O=C(CSc1ccccc1C(=O)O)Nc1cccc(C(=O)O)c1` gave Anthrax LF prot 0, Bead autofluor 21124*, BoNT F protease 3 and BoNT-A LC inh2 inconclusive.
For COc1ccccc1CNC(=O)CCCN1C(=O)COc2ccc(C)cc21 the results were Anthrax LF prot -4, Bead autofluor 11784, BoNT F protease -5 and BoNT-A LC inh2 1.
Screening CCNC(=S)NNC(=O)Nc1ccccc1 returned Anthrax LF prot -5, Bead autofluor 23334*, BoNT F protease -1 and BoNT-A LC inh2 0.
`CCOC(=O)N1CCN(Cc2nc(-c3cccc(C)c3)no2)CC1` gave Anthrax LF prot 0, Bead autofluor 22782*, BoNT F protease 2 and BoNT-A LC inh2 2.
`CCCCOC(=O)Nc1cccc(C(C)=O)c1` gave Anthrax LF prot -3, Bead autofluor 16653*, BoNT F protease -2 and BoNT-A LC inh2 0.
